# Measured values reported in PubChem BioAssay (NCATS).
# Results filed as inconclusive are left out. Values without a mark were called inactive. The source made the active and inactive calls. Calls follow the shape of the dose curve; as a rule, active = well fitted inhibition curve with a large enough effect; inconclusive = small, poorly fitted or top-dose-only effect; inactive = no such curve, though single readings can be large or run the other way.
# Target: Retinaldehyde dehydrogenase 3 (Homo sapiens) (UniProt P47895)
# Assay: qHTS for Inhibitors of the Aldehyde Dehydrogenase Family (ALDH1A3) Primary screen (AID 2061315);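 also: plate controls were DMSO vehicle for no effect and reference inhibitor for full effect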
# Conditions: ALDH inhibition qHTS; series mostly up to 56 µM; activity change, negative = inhibition: at the top concentration
SMILES,"activity change, negative = inhibition",Potency
COCCNc1nc(C)nc2c1nc(-c1ccccc1)n2CCN1CCCC1,-2.78%,–
CCOc1ccc(-c2csc(N3CCC(C(N)=O)CC3)n2)cc1,-6.12%,–
O=C(O)c1c(-c2ccccc2)no[n+]1[O-],-1.36%,–
CC(C)(C)OC(=O)Cc1nnc(-c2nc3ccccc3[nH]2)o1,17.2%,–
CC(C)c1ccc(=O)n(CC(=O)NCCc2ccccc2)n1,14.6%,–
N#Cc1cccc(S(=O)(=O)N2CCN(S(=O)(=O)c3ccc4c(c3)OCCO4)CC2)c1,7.87%,–
Cc1ccc(N[S+](=O)([O-])c2cc3c(cc2Cl)CCC(=O)N3)cc1Br,-1.1%,–
CC(Nc1ccc([S+](=O)([O-])Nc2nccs2)cc1)c1ccccc1 (stereo not given),7.83%,–
Cc1ccc(S(=O)(=O)Nc2cc(F)c(F)cc2C(=O)Nc2nc(-c3ccccc3)cs2)cc1,-6.06%,–
CC1(C)CC[C@]23CO[C@@]4(CCC5[C@@]6(C)CC[C@H](O[C@@H]7OC[C@H](O[C@@H]8O[C@H](CO)[C@@H](O)[C@H](O)[C@H]8O)[C@H](O)[C@H]7O[C@@H]7O[C@H](CO)[C@@H](O[C@@H]8O[C@H](CO)[C@@H](O)[C@H](O)[C@H]8O)[C@H](O)[C@H]7O)[C@@](C)(CO)C6CC[C@@]5(C)[C@]4(C)C[C@H]2OC2OCC(O)C(O)C2O)C3C1 (stereo not given in full),1.39% [at 11.2 µM],–
Cc1nc(NCc2ccccc2)c2nc(-c3ccccc3)n(CC(C)(C)CN(C)C)c2n1,7.99%,–
COc1cc(C(=O)OC[C@@]2(O)CO[C@@H](O[C@H]3[C@H](Oc4ccc(O)cc4)O[C@H](CO)[C@@H](O)[C@@H]3O)[C@@H]2O)cc(OC)c1O,-15.5% [at 16.9 µM],–
COc1c/c(=C2\C=c3ccccc3=N2)[nH]/c1=C\c1[nH]c(C)cc1C,-19%,–
O=S(=O)(c1ccc(Br)cc1)N1CCN(S(=O)(=O)c2ccc3c(c2)OCCO3)CC1,1.75%,–
CC(C)(C)OC(=O)CC(=O)NNC(=O)c1cc2ccccc2[nH]1,8.15%,–
Cc1c(C(=O)NCC2CCCO2)[nH]c2c1C(=O)CCC2 (stereo not given),-15.6%,–
CC(=O)c1ccc(-c2csc(N3CCC(C(N)=O)CC3)n2)cc1,-26.9%,–
Cc1cc2c(s1)c1cnn(Cc3ccccc3Br)c(=O)c1n2C,19.6%,–
COc1ccc(O[C@@H]2O[C@H](CO)[C@H](O)[C@H](O)[C@H]2O)cc1,0.424%,–
CCN(CC)CCn1c(-c2ccccc2)nc2c(NCc3ccccc3)nc(C)nc21,7.09%,–

SMILES,"activity change, negative = inhibition",Potency
Cc1cc2c(s1)c1cnn(Cc3ccc(F)cc3F)c(=O)c1n2C,-0.586%,–
Brc1ccc(-c2csc(N3CCCCC3)n2)cc1,12.5%,–
O=C(CSc1ncnc2sc3c(c12)CCCCC3)NCc1ccco1,8.51%,–
O=c1c2ccccc2nc2sc(Nc3ccc(Br)cc3)nn12,2.06%,–
Cc1ccc(NS(=O)(=O)c2ccc3c(c2)N(C)CCO3)cc1C,-8.21%,–
COC(=O)c1ccc(NC(=O)c2nc3ccccc3n(C)c2=O)cc1,-15.9%,–
O=C1CCCC2=C1C(c1[nH]ncc1Cl)NC(=NCc1ccncc1)N2 (stereo not given),1.76%,–
Cc1ccc(-c2ccc(=O)n(CC(=O)N(C)C(C)c3cccs3)n2)cc1 (stereo not given),-20.8%,–
COc1cccc(NC(=S)N2CCN(c3ccc4ccccc4n3)CC2)n1,12.3%,–
CCOc1ccc(NC(=O)c2ccc(-c3nc4ccccc4[nH]3)cc2)cc1Cl,1.48%,–
O=C1CCC2=C1C1(CCCC1)N=C(Nc1nc3ccccc3o1)N2,6.93%,–
OCC#CCSc1nnc(-c2cccc3ccccc23)o1,-0.221%,–
COc1cccc(C2=Nn3c(nnc3-c3cccc(OC)c3)SC2)c1,5.53%,–
COc1cc(NC(=O)C(OC(=O)CNC(=O)c2ccccc2)c2ccccc2)c(OC)cc1Cl (stereo not given),-6.86%,–
Oc1cc(Nc2ccncc2)cc2cccnc12,-26.1%,–
Cc1cc2c(s1)c1cnn(Cc3c(F)ccc(F)c3Cl)c(=O)c1n2C,-1%,–
CC1CC1C(=O)Nc1ccc([S+](=O)([O-])Nc2nccs2)cc1 (stereo not given),2.89%,–
Cc1cc(C)nc(NC(=S)N2CCN(c3ccc(F)cc3F)CC2)c1,–,inactive
O=C(OCC#CCSc1nnc(-c2ccc3ccccc3c2)o1)c1cccc(F)c1,9.43%,–
COc1cccc(CNc2ccc(S(=O)(=O)Nc3nc4ccccc4o3)cc2)c1O,-14%,–
